BAP1 block: blocks human BAP1 ubiquitin-AMC hydrolysis; recombinant BAP1, Ub-AMC hydrolysis fluorescence kinetic; stronger effect = lower value; Q92560; calls only at 20 µM; 72,000 compounds, 0.48% hits;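 active means activity remaining at or below 50% of control, provided the compound also passes the data quality filters; inactive means the rest, including low values that fail the filters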;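 further: 100% = DMSO wells rate and 0% = substrate alone blank rate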
D1 mod: D1 dopamine receptor (human) allosteric modulation; 58,000 compounds, 5.9% hits; AID 641; HEK293 D1, CRE-luciferase, dopamine EC30 potentiation; actives deviate in either direction; B-score at 10 µM; P21728;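 active means luminescence count or its row- and column-corrected plate score outside the 99.7% band of the plate's sample wells, on either side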
DAT uptake mod: changed human dopamine transporter uptake under cocaine IC80; LLC-PK1 hDAT cells, [14C]-dopamine uptake with cocaine IC80; actives deviate in either direction; 110,000 compounds, 1.3% hits; Q01959; AID 449768; B-score at 10 µM;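 active means Z score or B-score, a plate-position-corrected score, falls beyond the plate's 99.7% confidence bounds, in either direction; inactive means both scores lie inside the 99.7% bounds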;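 further: scored against the spread of the other compound wells on the same plate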
D1 PAM confirm: confirmation of human D1 dopamine receptor allosteric modulators; 2,200 compounds, 88% hits; AID 642; shares compounds with D1 mod; HEK293 D1 CRE-luciferase, dopamine EC30 potentiation; stronger effect = higher value; luminescence at 10 µM;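 active means luminescence in either of two replicates above the same-plate mean plus 3 SD of the low-dose dopamine control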
D1 no dopamine: activates D1 CRE-luciferase signal without dopamine present; shares compounds with D1 mod; HEK293 D1 CRE-luciferase, luminescence, no dopamine; stronger effect = higher value; luminescence at 10 µM; 1,900 compounds, 0.8% hits; AID 646; in the data active means luminescence above about 3900
Isoprot counter: counter-screen for D1 modulators: isoproterenol response in HEK293 cells; shares compounds with D1 mod; HEK293 D1 CRE-luciferase, isoproterenol EC30 counter-screen; stronger effect = higher value; luminescence at 10 µM; 2,200 compounds, 63% hits; AID 647;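 active means luminescence in either replicate above plate mean of wells with a partly effective reference agonist dose plus 3 SD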;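 further: isoproterenol raises cAMP through native beta-adrenoceptor Gs so signal bypasses D1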
* marks the source's active call; other numbers are inactive results. This is one part of a sample in which hits are shown more often than they occur.

Screening c1ccc2c(CCNC3=NCCC3)c[nH]c2c1 returned BAP1 block inactive, D1 mod -2.7* and DAT uptake mod -0.0169.
For Cc1nc2cc([N+](=O)[O-])ccc2c(=O)n1-c1ccc(Cl)cc1 the results were BAP1 block inactive.
`Cc1ccc(Cc2c(C)nc3nc(SCC(=O)N4CCC5(CC4)OCCO5)nn3c2C)cc1` gave DAT uptake mod 0.686.
Screening Cc1nc2c(-c3ccc(F)cc3)c(C)nn2c(C)c1CCC(=O)N1CCC2(CC1)OCCO2 returned BAP1 block inactive, D1 mod 6.14*, DAT uptake mod 1.07, D1 PAM confirm 7792*, D1 no dopamine 1504 and Isoprot counter 3452*.
For O=C(Nc1ccc(Br)cc1)c1nn(C23CC4CC(CC(C4)C2)C3)cc1Br the results were DAT uptake mod 3.02*.
Screening O=C(Nc1ccc(Br)cc1C(=O)c1ccccc1Cl)c1ccco1 returned BAP1 block inactive.
For CNc1ccc2oc(C[C@H]3O[C@@]4(CC[C@H]3C)O[C@H]([C@H](C)C(=O)c3ccc[nH]3)[C@H](C)C[C@H]4C)nc2c1C(=O)O the results were BAP1 block active and DAT uptake mod -0.797.
`CCCCCCn1c(O)c(C=NC2CCCCC2N)c(=O)[nH]c1=O` (configuration not stated) gave BAP1 block inactive, D1 mod 0.0599 and DAT uptake mod -0.743.
Screening O=c1[nH]c(=O)n(Cc2ccc(F)cc2)c(O)c1C=NCCCN1CCOCC1 returned BAP1 block inactive, D1 mod -0.52 and DAT uptake mod -0.855.
`CCCCCCn1c(=O)c(C(=O)Nc2ccncc2)c(O)c2ccccc21` gave BAP1 block inactive and D1 mod -0.227.
`CC12CCC(O)CC1=CCC1C2CCC2(C)C(O)C(=Cc3ccc(OC(F)F)cc3)CC12` (configuration not stated) gave BAP1 block inactive.
`Cc1ccc2c(c1)C1CN(C)CCC1N2S(=O)(=O)c1ccccc1` (configuration not stated) gave BAP1 block inactive and DAT uptake mod 0.268.
For CCOc1ccc(C(=O)Nc2ccc(Br)cc2C(=O)c2ccccc2)cc1 the results were BAP1 block inactive.
`NC(Cn1oc(=O)[nH]c1=O)C(=O)O` (configuration not stated) gave BAP1 block inactive.
Cc1ccc2nc3c(cc2c1)CC1(C(=O)N(C)C(=O)N(C)C1=O)C1COCCN31 (configuration not stated) was read as BAP1 block inactive, D1 mod -0.423 and DAT uptake mod 0.225.
Screening CC(=NCc1cccnc1)c1c(O)n(-c2ccc(C)cc2)c(=O)[nH]c1=O returned BAP1 block inactive, D1 mod -0.255 and DAT uptake mod 0.464.
`Cc1ccc2nc3c(cc2c1)CC1(C(=O)N(C)C(=O)N(C)C1=O)C1CCCCN31` (configuration not stated) gave BAP1 block inactive, D1 mod -0.0502 and DAT uptake mod 2.94*.
For CCN1CC=C(c2c[nH]c3ccccc23)CC1 the results were BAP1 block inactive, D1 mod -0.2 and DAT uptake mod -1.04.
Cc1[nH]c2c(C(F)(F)F)cccc2c1CCN was read as BAP1 block inactive, D1 mod 7.8*, DAT uptake mod 0.00159, D1 PAM confirm 5580 and Isoprot counter 2156.
Cc1nc2cc(-c3ccccc3)nn2c(C)c1CCC(=O)N1CCC2(CC1)OCCO2 was read as BAP1 block inactive, D1 mod 0.786 and DAT uptake mod 0.361.
`CCC(=O)c1c(O)n(C2CCCCCC2)c(=O)[nH]c1=O` gave BAP1 block inactive, D1 mod 1.04 and DAT uptake mod -0.0349.
`COc1ccc(C(=O)Nc2ccc(Cl)cc2C(=O)c2ccccc2Cl)c(OC)c1` gave BAP1 block inactive.
For CC(C)OC(=O)c1c(N)n(Cc2ccco2)c2nc3ccccc3nc12 the results were BAP1 block inactive, D1 mod 1.4 and DAT uptake mod -0.0982.
CC(=NCCCO)c1c(O)n(Cc2ccccc2)c(=O)[nH]c1=O was read as BAP1 block inactive, D1 mod 0.593 and DAT uptake mod -0.416.
`Fc1ccc2c(c1)nnn2C1CCN(Cc2ccccc2)CC1` gave BAP1 block inactive, D1 mod -4.42* and DAT uptake mod 0.176.

Screening data deposited in PubChem BioAssay by several laboratories.
